# High-throughput results (PubChem)
# Shown are actives, neighbours in structure and some others; about 6.9% of the full set was active somewhere.
# Cy5 interf NS3h: Cy5 fluorescence interference, HCV helicase counter-screen; Cy5-dT15 DNA with NS3h; actives lie on both sides; signal over control mean, under 1 quenches; fluorescence interference ratio at 100 µM; 16,000 compounds, 6% hits;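 active = compound fluorescence over control fluorescence at most 0.8, a quencher, or at least a set upper limit, an enhancer; inactive = ratio between 0.8 and the set upper limit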
# HCV NS3h FP: blocks HCV NS3 helicase binding to DNA. inhibition, % at 100 µM. 16,000 compounds, 1.6% hits. NS3h Cy5-dT15 DNA binding, fluorescence polarization;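 active = inhibition above the average over every tested compound plus 3 SD, cut at about 40% in these data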
# Active calls of the source: *.
SMILES,Cy5 interf NS3h,HCV NS3h FP
O=c1/c(=C/c2ccccc2OS(=O)(=O)c2ccccc2)sc2nc3ccccc3n12,0.997,0.9
O=C(c1cc(F)c(F)cc1Cl)N1CCN(c2ccc([N+](=O)[O-])c3ncccc23)CC1,1,11.6
COC(=O)C1=C(C)NC2=C(C(=O)c3ccccc32)C1c1ccc(F)cc1 (stereo not given),0.886,9.5
Cc1c(Br)c(C(F)(F)F)nn1CC(=O)N(C)c1ccccc1,0.55*,6.8
COc1cc(C(=O)NC(NC(=S)Nc2ccc(Br)cc2)C(Cl)(Cl)Cl)cc(OC)c1OC (stereo not given),1,5.7
COc1cc(NC(=O)c2cccc([N+](=O)[O-])c2)ccc1NC(=O)c1ccco1,0.729*,-15.4
O=C(CCN1C(=O)c2ccccc2C1=O)Nc1ccc(I)cc1,0.983,6.1
COc1cc(C=C2C(=O)N(C)C(=O)N(C)C2=O)cc(Br)c1OCc1ccccc1,0.975,32.4
O=[N+]([O-])c1ccc(-n2ncnc2-c2ccc(Br)cc2)c(Cl)c1,0.947,0.7
CCN(CC)CCN1C(=O)C(O)=C(C(=O)/C=C/c2ccccc2)C1c1ccc(Br)cc1 (stereo not given),1.11,8.2
CN1C(=O)C(=O)c2cc(Br)ccc21,0.736*,9.6
CN(C)c1cccc(C(=O)NCc2ccc(S(N)(=O)=O)cc2)c1,1.08,2.7
O=C1C=CC(=NS(=O)(=O)c2ccc(Cl)cc2)C=C1,0.962,19.3
Cc1nc2cc(Nc3nnc(-c4ccc(Cl)cc4)c4ccccc34)ccc2n1C,0.672*,12.9
CCOC(=O)CCc1c(C)nc2cc(-c3ccc(Br)cc3)[nH]n2c1=O,0.825,-1.4
Cc1ccc(C(=O)Nc2ccc(I)cc2)cc1[N+](=O)[O-],1.07,13.5
CCC(=O)Nc1ccc(S(=O)(=O)N2CCCCCC2)cc1,0.737*,-8.6
Cc1csc(Nc2ccccc2)[n+]1CCO,1.21*,4.4
COc1ccccc1C(=O)N[C@H](C)c1ccccc1,1.03,-0.7
CS(=O)(=O)N1CCN(Cc2ccc(Cl)cc2)CC1,1.06,-14.1
CCOc1ccc(-c2nnc(NC(=O)Nc3ccccc3)s2)cc1,0.738*,12.3
COc1cc(C(=O)N2CCN(Cc3ccccc3)CC2)c([N+](=O)[O-])cc1OC,0.956,4.0
O=C(NCc1ccc(Cl)cc1)c1ccc(I)cc1,0.976,20.8
O=C(Nc1ccccc1)Nc1ncccn1,0.784*,11.5
Cc1ccc(C(O)=C2C(=O)C(=O)N(CCCC(=O)O)C2c2ccccc2Cl)cc1 (stereo not given),0.945,9.7
SMILES,Cy5 interf NS3h,HCV NS3h FP
Cc1ccc(C(=O)N2CCN(c3ccc([N+](=O)[O-])cc3)CC2)cc1C,0.95,3.2
O=C(c1nn2c(C(F)(F)F)cc(-c3ccccc3)nc2c1Cl)N1CCCC1,0.928,9.4
Cc1cc(N2CCOCC2)c2c(c1)c1ccccc1n2C,0.998,17.8
COc1cc(NC(=O)c2cccc(Br)c2)ccc1NC(=O)c1cc2ccccc2o1,1.13,11.6
O=C1C(Cl)=CC(=NS(=O)(=O)c2ccc(Cl)cc2)c2ccccc21,0.873,-4.4
O=c1oc(-c2ccccc2Cl)nc2ccc(-c3ccc4nc(-c5ccccc5Cl)oc(=O)c4c3)cc12,0.689*,1.2
O=C1NC(=Nc2cccnc2)S/C1=C\c1ccc(Br)cc1,0.99,-19.3
COc1ccc(NC(=O)CSc2nc3ccccc3[nH]2)c(OC)c1,0.706*,10.5
O=C(c1ccccc1Br)N1N=C(c2ccccc2)CC1(O)C(F)(F)F (stereo not given),0.794*,4.8
O=C1NN(c2ccccc2)C(=O)/C1=C/c1cccc2ccccc12,1.03,19.4
O=C(NCCCO)/C(=C/c1ccc(-c2cccc([N+](=O)[O-])c2)o1)NC(=O)c1ccccc1,0.789*,8.8
CCOC(=O)CNC(=O)c1ccc(OC)cc1,0.709*,4.0
O=C(/C=C/c1ccco1)Nc1cc(Cl)ccc1C(=O)O,0.9,62.8*
O=C(NC[n+]1ccccc1)c1ccc(Cl)cc1,1.2*,3.4
CC(=O)c1ccc(N2C(=O)c3ccccc3C2=O)cc1,1.02,7.7
O=C(c1cc(F)c(F)cc1Cl)N1CCN(c2ccc([N+](=O)[O-])c(N3CCCC3)c2)CC1,0.669*,26.7
O=C(NCCc1ccc(Cl)cc1)C(=O)Nc1ccccc1F,1.06,11.6
O=C(c1ccc(F)cc1)N(C1CCCCC1)C1CCCCC1,0.929,7.6
O=P(O)(O)CP(=O)(c1ccccc1)c1ccccc1,0.755*,6.8
